This passage reports outcome and AC50 results from PubChem BioAssay (EPA / NIEHS).

Results filed as inconclusive are left out. Calls of active or inactive are those of the source. The calls were made as follows: active = hit-call score of the fitted dose curve at least 0.9, where 1 is the maximum; inconclusive = response in the unintended direction; inactive = score below 0.9.

Sequence of human CYP2D6, CYP2D6 (gene 1565) (P10635 whole entry, looked up): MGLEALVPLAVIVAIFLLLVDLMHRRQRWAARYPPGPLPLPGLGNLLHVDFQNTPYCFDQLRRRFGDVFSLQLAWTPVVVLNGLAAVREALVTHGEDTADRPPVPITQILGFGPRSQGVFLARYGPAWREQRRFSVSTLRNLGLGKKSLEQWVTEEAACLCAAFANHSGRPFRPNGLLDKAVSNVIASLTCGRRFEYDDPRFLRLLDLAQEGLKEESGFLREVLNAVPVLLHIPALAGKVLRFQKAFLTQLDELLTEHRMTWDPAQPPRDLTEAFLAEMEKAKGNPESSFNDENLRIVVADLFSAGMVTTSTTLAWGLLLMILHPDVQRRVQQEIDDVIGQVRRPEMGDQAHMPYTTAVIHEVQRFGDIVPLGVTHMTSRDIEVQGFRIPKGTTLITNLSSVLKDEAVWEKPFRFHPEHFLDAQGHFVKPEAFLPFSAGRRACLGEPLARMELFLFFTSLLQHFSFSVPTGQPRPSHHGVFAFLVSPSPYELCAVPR
Sequence of human CYP2A6, CYP2A6 (gene 1548) (P11509 whole entry, looked up): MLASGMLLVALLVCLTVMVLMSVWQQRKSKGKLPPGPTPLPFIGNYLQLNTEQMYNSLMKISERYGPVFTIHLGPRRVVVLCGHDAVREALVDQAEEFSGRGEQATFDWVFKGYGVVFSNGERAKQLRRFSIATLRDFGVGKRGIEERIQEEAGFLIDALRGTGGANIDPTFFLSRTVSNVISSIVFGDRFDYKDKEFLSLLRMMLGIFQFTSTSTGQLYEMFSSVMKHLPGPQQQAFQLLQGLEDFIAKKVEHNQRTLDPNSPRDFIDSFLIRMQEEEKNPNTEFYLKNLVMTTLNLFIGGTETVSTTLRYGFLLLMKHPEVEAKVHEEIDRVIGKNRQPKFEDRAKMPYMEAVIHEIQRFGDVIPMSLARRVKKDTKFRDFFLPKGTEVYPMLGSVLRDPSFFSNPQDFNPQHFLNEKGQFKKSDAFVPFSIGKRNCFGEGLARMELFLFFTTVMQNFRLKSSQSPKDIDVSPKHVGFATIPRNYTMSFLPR
Sequence of human CYP1A2, CYP1A2 (gene 1544) (P05177 whole entry, looked up): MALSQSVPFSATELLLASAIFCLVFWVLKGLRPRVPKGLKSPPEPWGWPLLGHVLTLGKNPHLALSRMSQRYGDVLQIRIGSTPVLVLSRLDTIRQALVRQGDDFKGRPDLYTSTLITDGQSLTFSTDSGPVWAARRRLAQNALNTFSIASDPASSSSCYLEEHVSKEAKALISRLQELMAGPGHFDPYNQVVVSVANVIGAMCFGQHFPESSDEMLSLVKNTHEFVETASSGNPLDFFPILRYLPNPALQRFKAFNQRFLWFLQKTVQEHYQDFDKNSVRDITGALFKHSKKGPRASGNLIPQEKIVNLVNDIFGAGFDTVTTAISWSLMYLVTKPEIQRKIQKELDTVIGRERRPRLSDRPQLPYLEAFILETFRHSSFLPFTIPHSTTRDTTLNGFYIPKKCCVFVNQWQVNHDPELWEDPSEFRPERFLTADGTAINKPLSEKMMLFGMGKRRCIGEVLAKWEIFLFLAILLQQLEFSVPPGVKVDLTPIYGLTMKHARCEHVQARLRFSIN
Sequence of human CYP2C9, CYP2C9 (gene 1559) (P11712 whole entry, looked up): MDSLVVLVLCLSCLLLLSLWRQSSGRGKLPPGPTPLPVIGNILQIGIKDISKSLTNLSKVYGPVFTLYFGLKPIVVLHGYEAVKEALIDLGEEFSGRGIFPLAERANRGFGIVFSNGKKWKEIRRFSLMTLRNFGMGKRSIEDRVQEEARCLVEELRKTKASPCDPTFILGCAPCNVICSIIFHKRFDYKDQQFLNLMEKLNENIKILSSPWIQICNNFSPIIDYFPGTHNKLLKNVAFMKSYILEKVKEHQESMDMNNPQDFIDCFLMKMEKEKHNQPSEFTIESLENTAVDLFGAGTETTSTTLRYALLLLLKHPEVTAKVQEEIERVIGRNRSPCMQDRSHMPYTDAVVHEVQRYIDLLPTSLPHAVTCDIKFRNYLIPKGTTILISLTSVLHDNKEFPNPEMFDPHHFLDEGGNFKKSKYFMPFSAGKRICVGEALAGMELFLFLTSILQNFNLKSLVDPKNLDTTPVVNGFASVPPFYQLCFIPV

One assay has as its target human CYP2A6, CYP2A6 (gene 1548) (UniProt P11509). Kind of assay: NVS_ADME_hCYP2A6: NovaScreen (NVS) CYP450-related Enzyme Activity (ADME) Assay for human CYP2A6 (AID 2283099). In a few lines: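 Cell-free fluorescence readout of recombinant human CYP2A6 expressed in insect cells, read 0.5 h after dosing; loss of signal versus acetonitrile negative control. Primary screen in duplicate at 10 uM; actives re-run in concentration-response up to 20 uM.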
For the molecule `O=C1OC(c2ccc(O)cc2)(c2ccc(O)cc2)c2ccccc21`, the outcome was inactive.
Same read-out and setting: the same measure for `CN(C)C(=O)NC1(c2ccccc2)CCN(CCC[C@]2(c3ccc(Cl)c(Cl)c3)CCCN(C(=O)c3ccccc3)C2)CC1`: “inactive”.
Same read-out and setting: the same measure for `CCc1nc(N)nc(N)c1-c1ccc(Cl)cc1`: “inactive”.
As to `S=c1[nH]c2ccccc2s1`, the AC50 (as a rule, the concentration giving half of the maximal activity seen) is 4.85 µM (active).
`NC1CCCCC1`: the call was inactive.
For the molecule `CC1(C)C(=O)NC(=O)N1CO`, the outcome was inactive.
Turning to `C=CCc1ccc(OC)c(OC)c1`, the molecule was called inactive.

Another assay deals with human CYP1A1, CYP1A1 (gene 1543) (UniProt P04798). Kind of assay: NVS_ADME_hCYP1A1: NovaScreen (NVS) CYP450-related Enzyme Activity (ADME) Assay for human CYP1A1 (AID 2283100). In a few lines: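 Cell-free fluorescence assay of recombinant human CYP1A1 activity with a specific substrate, read 1 h after dosing. Compounds were screened in duplicate at 10 uM, then hits tested in concentration-response up to 20 uM; acetonitrile served as baseline.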
Sequence of human CYP1A1, CYP1A1 (gene 1543) (P04798 whole entry, looked up): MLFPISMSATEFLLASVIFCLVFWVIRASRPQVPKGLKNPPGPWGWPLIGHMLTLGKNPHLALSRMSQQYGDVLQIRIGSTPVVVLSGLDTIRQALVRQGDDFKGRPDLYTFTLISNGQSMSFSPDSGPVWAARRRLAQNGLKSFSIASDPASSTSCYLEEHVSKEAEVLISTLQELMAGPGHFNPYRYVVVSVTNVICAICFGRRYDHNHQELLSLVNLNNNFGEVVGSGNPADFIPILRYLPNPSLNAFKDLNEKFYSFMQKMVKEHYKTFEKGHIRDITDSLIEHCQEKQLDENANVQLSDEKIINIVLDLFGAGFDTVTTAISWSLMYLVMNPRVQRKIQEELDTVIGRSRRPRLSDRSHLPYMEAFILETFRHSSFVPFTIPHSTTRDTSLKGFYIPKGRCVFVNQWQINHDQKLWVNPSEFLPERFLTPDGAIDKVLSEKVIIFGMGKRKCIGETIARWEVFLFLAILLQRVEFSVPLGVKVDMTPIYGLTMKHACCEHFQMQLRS
As for `CC(=O)OCC(COC(C)=O)OC(C)=O`, the molecule was called inactive.
On to `CCC(C)N(C)C(=O)c1cc2ccccc2c(-c2ccccc2Cl)n1` (stereo not drawn), for which the molecule was called inactive.
In the case of `CC(=O)OC1CC(C)OC(C)O1` (stereo not drawn), the outcome was inactive.
Regarding `CC(C)(O)c1ccc(CNC(=O)c2cccnc2Oc2ccc(F)cc2)cc1`, the molecule was called inactive.
For `CN(C)CCCN1c2ccccc2Sc2ccc(Cl)cc21`, the molecule was called inactive.
As to `COC(=O)[C@H]1[C@H]2C[C@@H]3c4[nH]c5cc(OC)ccc5c4CCN3C[C@H]2C[C@@H](OC(=O)c2cc(OC)c(OC)c(OC)c2)[C@@H]1OC`, the call was inactive.

The target of another assay is human CYP2B6, CYP2B6 (gene 1555) (UniProt P20813). Kind of assay: NVS_ADME_hCYP2B6: NovaScreen (NVS) CYP450-related Enzyme Activity (ADME) Assay for human CYP2B6 (AID 2283101). In a few lines: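 Fluorescence-based enzyme activity of recombinant human CYP2B6, measured 1 h post-dose against acetonitrile vehicle baseline. Screened at a single concentration of 10 uM in duplicate before concentration-response follow-up.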
Sequence of human CYP2B6, CYP2B6 (gene 1555) (P20813 whole entry, looked up): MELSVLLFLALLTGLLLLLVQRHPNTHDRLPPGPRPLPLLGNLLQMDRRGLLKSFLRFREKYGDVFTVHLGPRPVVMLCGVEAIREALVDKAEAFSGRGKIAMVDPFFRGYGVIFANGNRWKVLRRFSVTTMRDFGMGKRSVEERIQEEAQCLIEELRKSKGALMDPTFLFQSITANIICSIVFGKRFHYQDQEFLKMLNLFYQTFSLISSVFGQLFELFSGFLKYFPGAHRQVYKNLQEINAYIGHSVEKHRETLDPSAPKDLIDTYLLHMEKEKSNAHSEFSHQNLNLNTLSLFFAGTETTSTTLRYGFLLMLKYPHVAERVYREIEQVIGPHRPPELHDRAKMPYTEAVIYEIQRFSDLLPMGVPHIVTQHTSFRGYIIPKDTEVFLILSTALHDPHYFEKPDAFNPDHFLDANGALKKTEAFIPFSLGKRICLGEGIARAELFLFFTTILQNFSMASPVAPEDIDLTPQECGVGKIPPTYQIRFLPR
As for `CCN(CC)CCOc1ccc(C(=C(Cl)c2ccccc2)c2ccccc2)cc1`, the half-maximal activity concentration (AC50) was 11.3 µM (active).
Turning to `O=C1OC(c2ccc(O)cc2)(c2ccc(O)cc2)c2ccccc21`, the molecule was classed as inactive.
For `CC(COCC(C)OC(=O)c1ccccc1)OC(=O)c1ccccc1` (stereo not drawn), the molecule was classed as inactive.
For `S=c1[nH]c2ccccc2s1`, the AC50 was 1.28 µM (active).
For the molecule `NC1CCCCC1`, the molecule was classed as inactive.

A further assay has as its target human CYP1A2, CYP1A2 (gene 1544) (UniProt P05177). Kind of assay: NVS_ADME_hCYP1A2: NovaScreen (NVS) CYP450-related Enzyme Activity (ADME) Assay for human CYP1A2 (AID 2283102).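 As to AC50: potency for inhibition since loss of fluorescence marks reduced CYP1A2 activity.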 In outline:
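Cell-free recombinant human CYP1A2 expressed in insect cells, with fluorogenic substrate; fluorescence intensity read 0.5 h after dosing. Loss of signal relative to acetonitrile baseline scored. Primary screen in duplicate at 10 uM; actives retested in concentration series.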
Regarding `O=C(O)CN(CC(=O)O)CC(=O)O`, the outcome was inactive.
On the same count and under the same terms, the same measure for `COc1ccc(C(=O)Nc2nc3ccccc3c(NCc3ccccc3)c2C#N)cc1`: “inactive”; for `Cc1cc(Cc2ccc(N)c(C)c2)ccc1N`: “inactive”.
In the case of `CC(COCC(C)OC(=O)c1ccccc1)OC(=O)c1ccccc1` (stereo not drawn), the AC50 is 8.75 µM (active).
On to `S=c1[nH]c2ccccc2s1`, for which the molecule was classed as inactive.

The next assay has as its target human CYP2D6, CYP2D6 (gene 1565) (UniProt P10635). Description: NVS_ADME_hCYP2D6: NovaScreen (NVS) CYP450-related Enzyme Activity (ADME) Assay for human CYP2D6 (AID 2283107). In outline: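 Cell-free assay using recombinant enzyme expressed in insect cells, with fluorescence-intensity readout of enzyme activity 1 hour after chemical dosing. Loss of signal versus acetonitrile negative control indicates inhibition. Primary screen ran in duplicate at 10 uM; actives were retested in concentration series.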
For `CCN(CC)CCOc1ccc(C(=C(Cl)c2ccccc2)c2ccccc2)cc1`, the AC50 was 2.38 µM (active).
On the same count and under the same terms, the same measure for `NC(=Nc1ccccc1)Nc1ccccc1`: 0.984 µM (active); for `CCCCCCCCCC[N+](C)(C)[O-]`: 2.69 µM (active).
Still for that read-out and setting: the same measure for `CN(C)C(=O)NC1(c2ccccc2)CCN(CCC[C@]2(c3ccc(Cl)c(Cl)c3)CCCN(C(=O)c3ccccc3)C2)CC1`: 1.25 µM (active).
As for `CC(=O)OC1CC(C)OC(C)O1` (stereo not drawn), the molecule was classed as inactive.
On to `CSc1ccc(Oc2ccc(S(N)(=O)=O)cc2CN(C)C)cc1C`, for which the AC50 was 4.8 µM (active).
On the same count and under the same terms, the same measure for `S=c1[nH]c2ccccc2s1`: 6.77 µM (active).

A further assay addresses human CYP2C9, CYP2C9 (gene 1559) (UniProt P11712). Description: NVS_ADME_hCYP2C9: NovaScreen (NVS) CYP450-related Enzyme Activity (ADME) Assay for human CYP2C9 (AID 2283108). In outline:
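Cell-free assay of recombinant human CYP2C9 produced in Sf9 cells, with enzyme activity read by fluorescence intensity 0.75 h after compound addition. Loss of signal versus an acetonitrile negative control indicates inhibition. Primary screen used 10 uM in duplicate; actives were retested in concentration series.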
On to `CCCCc1nc2cccnc2n1Cc1ccc(-c2ccccc2-c2nnn[nH]2)cc1`, for which the AC50 is 2.96 µM (active).
For `CCN(CC)CCOc1ccc(C(=C(Cl)c2ccccc2)c2ccccc2)cc1`, the AC50 is 6.93 µM (active).
As to `CCc1cc(C2=C(C(=O)O)N(c3ccccc3C(F)(F)F)S(=O)(=O)c3ccccc32)cc2c1OCO2`, the result was inactive.
In the case of `O=C1OC(c2ccc(O)cc2)(c2ccc(O)cc2)c2ccccc21`, the AC50 is 6.81 µM (active).
Still for that read-out and setting: the same measure for `CCCCCCC(CCCCCCCCCCC(=O)OCC(COC(C)=O)OC(C)=O)OC(C)=O` (stereo not drawn): 1.41 µM (active).
Still for that read-out and setting: the same measure for `CCC(C)N(C)C(=O)c1cc2ccccc2c(-c2ccccc2Cl)n1` (stereo not drawn): 4.2 µM (active).
For the molecule `CC(=O)OC1CC(C)OC(C)O1` (stereo not drawn), the half-maximal activity concentration (AC50) was 4.37 µM (active).
For the molecule `CSc1ccc(Oc2ccc(S(N)(=O)=O)cc2CN(C)C)cc1C`, the AC50 was 4.84 µM (active).
As to `CC(C)OC(=O)C(C)(C)Oc1ccc(C(=O)c2ccc(Cl)cc2)cc1`, the outcome was inactive.
Still for that read-out and setting: the same measure for `Cc1c(C)c2c(c(C)c1O)CCC(C)(COc1ccc(CC3SC(=O)NC3=O)cc1)O2` (stereo not drawn): “inactive”.
On to `CCCCC(CC)COP(=O)(OCC(CC)CCCC)OCC(CC)CCCC` (stereo not drawn), for which the molecule was classed as inactive.
As to `S=c1[nH]c2ccccc2s1`, the AC50 was 7.33 µM (active).
Same read-out and setting: the same measure for `Cc1ccc(-c2cc(C(F)(F)F)nn2-c2ccc(S(N)(=O)=O)cc2)cc1`: 6 µM (active); for `O=C(NS(=O)(=O)/C=C/c1cccs1)c1ccc(F)cc1Br`: 4.11 µM (active).

The target of a further assay is Cytochrome P450 3A4 (Homo sapiens) (UniProt P08684). Kind of assay: NVS_ADME_hCYP3A4: NovaScreen (NVS) CYP450-related Enzyme Activity (ADME) Assay for human CYP3A4 (AID 2283110). In outline: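 Activity is derived from decreased fluorescence intensity relative to acetonitrile, measured 0.33 hour after dosing insect-cell-expressed CYP3A4 in a cell-free format. Screening used 10 uM in duplicate before concentration-response follow-up.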
Sequence of Cytochrome P450 3A4 (Homo sapiens) (P08684 whole entry, looked up): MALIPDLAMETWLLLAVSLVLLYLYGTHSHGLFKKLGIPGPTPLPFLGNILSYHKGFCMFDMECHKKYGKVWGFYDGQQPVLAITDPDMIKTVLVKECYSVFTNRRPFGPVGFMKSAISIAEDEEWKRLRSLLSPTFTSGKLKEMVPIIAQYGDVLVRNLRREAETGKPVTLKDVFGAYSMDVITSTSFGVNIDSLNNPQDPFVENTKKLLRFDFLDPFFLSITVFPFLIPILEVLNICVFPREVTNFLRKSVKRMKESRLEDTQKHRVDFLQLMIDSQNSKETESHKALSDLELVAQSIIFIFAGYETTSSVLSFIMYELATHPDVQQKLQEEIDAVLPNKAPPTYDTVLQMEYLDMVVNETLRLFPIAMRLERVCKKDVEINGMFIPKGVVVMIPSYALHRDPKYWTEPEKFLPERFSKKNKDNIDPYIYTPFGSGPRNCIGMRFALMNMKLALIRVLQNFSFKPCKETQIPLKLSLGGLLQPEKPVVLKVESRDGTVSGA
For `CCc1cc(C2=C(C(=O)O)N(c3ccccc3C(F)(F)F)S(=O)(=O)c3ccccc32)cc2c1OCO2`, the AC50 was 4.98 µM (active).
As for `CC(=O)OCC(COC(C)=O)OC(C)=O`, the outcome was inactive.
On to `CN(C)C(=O)NC1(c2ccccc2)CCN(CC[C@@]2(c3ccc(F)c(F)c3)CN(C(=O)c3ccccc3)CCO2)CC1`, for which the AC50 is 5.63 µM (active).
Turning to `CC1(C)C(=O)NC(=O)N1CO`, the outcome was inactive.
